Test results: paper PMC7862700, “An all-to-all approach to the identification of sequence-specific readers for epigenetic DNA modifications on cytosine”

What was measured:
Assay in all cases: DAPPL (digital affinity profiling via proximity ligation, sequencing); 10 mM Tris-HCl pH 7.5, 50 mM NaCl, 1 mM DTT, 4% glycerol, room temperature, 30 min; GST-TFs on glutathione beads, 16-mer random dsDNA library, 0.1% formaldehyde crosslink after washing; high values mean tight binding
Settings in all cases: protein: recombinant; tags: N-terminal GST; dsDNA, one strand shown
ETV2 = target: T1, ETV2 (Homo sapiens, UniProt O00321 1-342)
T1 sequence: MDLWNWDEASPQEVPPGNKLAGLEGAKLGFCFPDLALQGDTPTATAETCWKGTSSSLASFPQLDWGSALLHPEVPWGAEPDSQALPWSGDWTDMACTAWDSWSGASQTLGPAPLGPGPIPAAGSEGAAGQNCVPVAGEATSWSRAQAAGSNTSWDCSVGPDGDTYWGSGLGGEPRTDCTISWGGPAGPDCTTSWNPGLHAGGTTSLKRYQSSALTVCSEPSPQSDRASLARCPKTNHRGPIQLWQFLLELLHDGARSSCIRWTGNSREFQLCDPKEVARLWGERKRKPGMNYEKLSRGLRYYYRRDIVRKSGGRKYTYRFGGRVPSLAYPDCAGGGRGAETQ
In short: (§1)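 Pools were built from human transcription factors expressed in yeast as GST fusions, captured on glutathione beads and DNA-barcoded, along with a tag-only sample. Incubation with 200 nmole of a 16-mer random double-stranded DNA library lasted 30 min at room temperature in Tris/NaCl/DTT/glycerol buffer, and was followed by washing, 0.1% formaldehyde crosslinking, proximity ligation, PCR amplification and Illumina NextSeq500 sequencing. Binding signal is the quotient of each hexamer's read frequency for a factor and its frequency for the tag-only sample.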

FLI1 = target: T2, FLI1 (Homo sapiens, UniProt Q01543 1-452)
T2 sequence: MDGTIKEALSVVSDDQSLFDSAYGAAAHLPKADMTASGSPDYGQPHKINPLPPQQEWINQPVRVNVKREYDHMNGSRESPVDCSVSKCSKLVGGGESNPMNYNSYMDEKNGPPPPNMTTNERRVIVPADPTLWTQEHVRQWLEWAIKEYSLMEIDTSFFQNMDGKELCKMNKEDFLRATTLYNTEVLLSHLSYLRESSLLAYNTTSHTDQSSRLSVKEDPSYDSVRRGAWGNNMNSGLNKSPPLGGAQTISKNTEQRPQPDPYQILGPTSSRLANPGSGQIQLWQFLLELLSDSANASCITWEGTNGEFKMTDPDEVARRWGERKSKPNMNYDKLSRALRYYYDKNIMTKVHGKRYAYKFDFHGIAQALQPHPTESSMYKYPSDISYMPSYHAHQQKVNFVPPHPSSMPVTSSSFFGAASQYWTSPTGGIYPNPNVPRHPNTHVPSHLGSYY
In short: as §1

ERG = target: T3, ERG (Homo sapiens, UniProt P11308 1-479)
T3 sequence: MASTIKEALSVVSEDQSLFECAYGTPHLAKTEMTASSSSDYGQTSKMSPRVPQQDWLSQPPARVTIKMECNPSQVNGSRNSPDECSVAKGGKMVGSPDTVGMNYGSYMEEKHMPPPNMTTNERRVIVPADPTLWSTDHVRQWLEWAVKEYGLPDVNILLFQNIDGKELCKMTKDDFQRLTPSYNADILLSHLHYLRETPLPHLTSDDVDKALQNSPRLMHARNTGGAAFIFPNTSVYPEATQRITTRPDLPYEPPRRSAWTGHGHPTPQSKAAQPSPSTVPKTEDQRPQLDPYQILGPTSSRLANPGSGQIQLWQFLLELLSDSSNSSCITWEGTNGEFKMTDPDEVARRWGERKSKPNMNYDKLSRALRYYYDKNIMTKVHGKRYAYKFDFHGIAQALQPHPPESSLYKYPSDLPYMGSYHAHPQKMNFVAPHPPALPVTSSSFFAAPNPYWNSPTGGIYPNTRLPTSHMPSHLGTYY
In short: as §1

ELF1 = ELF1 (Homo sapiens, UniProt P32519 1-619)
Chain of ELF1 (P32519 whole entry): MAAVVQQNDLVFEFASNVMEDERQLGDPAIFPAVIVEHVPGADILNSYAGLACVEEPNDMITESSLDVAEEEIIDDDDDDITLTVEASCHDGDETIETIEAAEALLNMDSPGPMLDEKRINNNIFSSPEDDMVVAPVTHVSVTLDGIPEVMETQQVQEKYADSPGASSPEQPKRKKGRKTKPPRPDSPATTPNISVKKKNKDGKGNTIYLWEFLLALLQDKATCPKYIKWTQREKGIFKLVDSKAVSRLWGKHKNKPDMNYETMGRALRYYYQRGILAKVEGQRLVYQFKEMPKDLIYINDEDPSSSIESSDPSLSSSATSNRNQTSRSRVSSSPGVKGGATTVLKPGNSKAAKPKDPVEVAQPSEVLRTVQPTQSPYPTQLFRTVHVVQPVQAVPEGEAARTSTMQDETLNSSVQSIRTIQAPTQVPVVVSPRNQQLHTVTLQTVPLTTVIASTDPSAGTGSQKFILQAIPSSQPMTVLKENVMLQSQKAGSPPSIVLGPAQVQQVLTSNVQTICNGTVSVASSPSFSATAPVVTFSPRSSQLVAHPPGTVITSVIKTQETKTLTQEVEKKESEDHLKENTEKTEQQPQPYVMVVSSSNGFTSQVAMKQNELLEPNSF
In short: as §1

ETV5 = ETV5 (Homo sapiens, UniProt P41161 1-510)
Chain of ETV5 (P41161 whole entry): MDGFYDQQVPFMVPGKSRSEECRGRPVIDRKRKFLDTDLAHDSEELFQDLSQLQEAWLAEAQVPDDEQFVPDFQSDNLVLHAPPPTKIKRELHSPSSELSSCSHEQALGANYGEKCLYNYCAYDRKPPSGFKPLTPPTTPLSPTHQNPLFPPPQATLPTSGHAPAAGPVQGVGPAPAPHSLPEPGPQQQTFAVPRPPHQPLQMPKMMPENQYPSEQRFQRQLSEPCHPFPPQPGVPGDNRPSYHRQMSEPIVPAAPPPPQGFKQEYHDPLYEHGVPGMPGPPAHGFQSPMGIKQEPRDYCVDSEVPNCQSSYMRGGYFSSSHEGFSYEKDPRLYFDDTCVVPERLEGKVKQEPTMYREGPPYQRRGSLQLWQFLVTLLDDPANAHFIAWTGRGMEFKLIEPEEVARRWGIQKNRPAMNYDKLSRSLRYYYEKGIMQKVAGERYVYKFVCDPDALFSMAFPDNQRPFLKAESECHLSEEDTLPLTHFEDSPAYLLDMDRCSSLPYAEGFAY
In short: as §1

ELF4 = ELF4 (Homo sapiens, UniProt Q99607 1-663)
Chain of ELF4 (Q99607 whole entry): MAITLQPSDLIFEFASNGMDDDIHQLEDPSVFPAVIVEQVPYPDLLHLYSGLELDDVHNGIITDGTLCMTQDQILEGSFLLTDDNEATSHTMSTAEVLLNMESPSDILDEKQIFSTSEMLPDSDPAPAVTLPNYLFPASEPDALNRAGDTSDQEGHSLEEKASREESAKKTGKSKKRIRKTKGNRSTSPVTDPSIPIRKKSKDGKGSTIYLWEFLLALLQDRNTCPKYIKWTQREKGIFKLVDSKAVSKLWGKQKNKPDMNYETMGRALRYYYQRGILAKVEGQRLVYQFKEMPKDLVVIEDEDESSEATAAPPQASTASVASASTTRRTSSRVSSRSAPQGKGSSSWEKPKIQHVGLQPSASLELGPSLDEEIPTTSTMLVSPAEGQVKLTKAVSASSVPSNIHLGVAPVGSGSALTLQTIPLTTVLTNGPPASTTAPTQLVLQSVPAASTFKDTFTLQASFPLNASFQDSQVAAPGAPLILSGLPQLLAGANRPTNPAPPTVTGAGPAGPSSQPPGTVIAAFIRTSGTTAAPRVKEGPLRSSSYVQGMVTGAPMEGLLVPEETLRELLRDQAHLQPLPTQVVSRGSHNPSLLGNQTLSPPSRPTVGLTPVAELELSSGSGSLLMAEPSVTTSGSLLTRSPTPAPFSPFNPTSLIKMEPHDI
In short: as §1

ERF = target: T4, ERF (Homo sapiens, UniProt P50548 1-548)
T4 sequence: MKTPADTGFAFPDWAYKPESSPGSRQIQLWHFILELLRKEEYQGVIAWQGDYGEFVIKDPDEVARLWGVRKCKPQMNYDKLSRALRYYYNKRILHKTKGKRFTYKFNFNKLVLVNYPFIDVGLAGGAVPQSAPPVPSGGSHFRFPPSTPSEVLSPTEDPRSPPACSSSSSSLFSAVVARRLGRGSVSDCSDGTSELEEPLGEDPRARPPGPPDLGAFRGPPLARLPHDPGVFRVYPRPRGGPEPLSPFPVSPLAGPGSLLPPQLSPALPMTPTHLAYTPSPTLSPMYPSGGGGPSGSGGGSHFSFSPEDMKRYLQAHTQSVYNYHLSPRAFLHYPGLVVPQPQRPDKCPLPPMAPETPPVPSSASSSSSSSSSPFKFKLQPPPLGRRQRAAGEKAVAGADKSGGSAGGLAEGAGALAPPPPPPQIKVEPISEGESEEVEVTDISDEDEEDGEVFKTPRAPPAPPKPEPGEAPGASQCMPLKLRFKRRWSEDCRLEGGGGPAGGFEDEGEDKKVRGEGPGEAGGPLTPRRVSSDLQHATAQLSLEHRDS
In short: as §1

ETV3L = target: T5, ETV3L (Homo sapiens, UniProt Q6ZN32 1-361)
T5 sequence: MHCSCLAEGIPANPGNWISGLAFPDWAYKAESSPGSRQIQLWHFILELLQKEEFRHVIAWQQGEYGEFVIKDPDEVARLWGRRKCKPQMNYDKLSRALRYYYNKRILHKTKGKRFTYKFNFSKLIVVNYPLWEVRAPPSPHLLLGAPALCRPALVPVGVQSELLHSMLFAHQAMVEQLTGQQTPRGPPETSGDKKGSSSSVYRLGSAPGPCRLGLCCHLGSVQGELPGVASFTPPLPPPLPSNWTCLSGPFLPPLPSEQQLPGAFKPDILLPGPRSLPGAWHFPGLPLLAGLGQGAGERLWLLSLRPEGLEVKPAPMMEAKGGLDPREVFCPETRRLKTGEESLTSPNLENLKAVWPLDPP
In short: as §1

ETV7 = target: T6, ETV7 (Homo sapiens, UniProt Q9Y603 1-341)
T6 sequence: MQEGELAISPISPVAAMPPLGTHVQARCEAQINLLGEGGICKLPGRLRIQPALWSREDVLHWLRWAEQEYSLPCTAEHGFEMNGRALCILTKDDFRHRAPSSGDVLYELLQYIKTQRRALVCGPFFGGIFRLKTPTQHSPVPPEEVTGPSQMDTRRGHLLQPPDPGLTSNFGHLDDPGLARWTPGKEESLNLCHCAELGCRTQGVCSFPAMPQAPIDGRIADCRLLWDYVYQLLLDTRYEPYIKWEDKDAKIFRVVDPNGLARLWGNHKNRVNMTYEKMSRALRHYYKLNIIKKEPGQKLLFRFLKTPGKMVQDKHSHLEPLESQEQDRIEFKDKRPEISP
In short: as §1

For GGTTTT, the binding signal (ETV2) was 1.2 fold enrichment (6-mer frequency, TF over GST control).
For AAAGCG, the binding signal (ETV2) was 1.06 fold enrichment (6-mer frequency, TF over GST control).
With GGTCCT the binding signal (FLI1) was 1.02 fold enrichment (6-mer frequency, TF over GST control), the binding signal (ERG) was 1.01 fold enrichment (6-mer frequency, TF over GST control) and the binding signal (ELF1) was 1.06 fold enrichment (6-mer frequency, TF over GST control). The binding signal (ETV5) was 1 fold enrichment (6-mer frequency, TF over GST control), the binding signal (ELF4) was 1.02 fold enrichment (6-mer frequency, TF over GST control) and the binding signal (ETV2) was 1.13 fold enrichment (6-mer frequency, TF over GST control). For the same sequence, the binding signal (ERF) was 1.16 fold enrichment (6-mer frequency, TF over GST control), the binding signal (ETV3L) was 1.03 fold enrichment (6-mer frequency, TF over GST control) and the binding signal (ETV7) was 1.09 fold enrichment (6-mer frequency, TF over GST control).
